Molecules are shown by their SMILES. The source made the active and inactive calls.

Results on 15 molecules are retold here after PubChem BioAssay.

The subject of assay [1] is PRMT1 (protein arginine N-methyltransferase 1). As to the kind of experiment: small molecules binding arginine methyltransferase PRMT1 – biochemical, small-molecule microarray, 635 nm fluorescence, primary screen (AID 1088).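 Also: binding of Prmt1 protein to compounds spotted on small-molecule microarray slides.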 To be noted: higher = more signal.
Assay [2] is described as follows: growth effects on S. cerevisiae YJM789 – YJM789 clinical isolate, OD600, 24 h, basal, primary screen (AID 1089).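 Also: growth of clinical yeast isolate S. cerevisiae YJM 789 seeded 1000 cells per well; test concentration not given here.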 The settings on record: higher = more signal, called active from +8 up or from −8 down.
Assay [3] is described as follows: S. pombe growth modifiers, basal conditions – strain 972, OD600, 24 h, no modulator, primary screen (AID 1090).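 Also: basal condition with compound alone and no growth modifier present; test concentration not given here.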 To be noted: S. pombe 972 growth, higher = more signal, called active from +8 up or from −8 down.
Assay [4] can be described thus: budding yeast growth modifiers under rapamycin – strain BY4716, OD600, 96 h, primary screen (AID 1091). Also: test concentration not given here. To be noted: S. cerevisiae BY4716 + rapamycin, higher = more signal, called active from +8 up or from −8 down.
For assay [5], the target named is Torsin-1A-interacting protein 2 (Homo sapiens) (UniProt Q8NFQ8). The assay can be described thus: small molecules binding lysate-expressed LULL1 – cell lysate, human LULL1 lysate, 635/667 nm fluorescence, primary screen (AID 1092).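 Also: probe is lysate of COS7 cells overexpressing human LULL1; score merges per-feature 667 nm fluorescence with signal-to-noise.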 The settings on record: small-molecule microarray, hLULL1 lysate binding, 635 nm fluorescence; higher = more signal.
Sequence of Torsin-1A-interacting protein 2 (Homo sapiens) (Q8NFQ8 whole entry, looked up): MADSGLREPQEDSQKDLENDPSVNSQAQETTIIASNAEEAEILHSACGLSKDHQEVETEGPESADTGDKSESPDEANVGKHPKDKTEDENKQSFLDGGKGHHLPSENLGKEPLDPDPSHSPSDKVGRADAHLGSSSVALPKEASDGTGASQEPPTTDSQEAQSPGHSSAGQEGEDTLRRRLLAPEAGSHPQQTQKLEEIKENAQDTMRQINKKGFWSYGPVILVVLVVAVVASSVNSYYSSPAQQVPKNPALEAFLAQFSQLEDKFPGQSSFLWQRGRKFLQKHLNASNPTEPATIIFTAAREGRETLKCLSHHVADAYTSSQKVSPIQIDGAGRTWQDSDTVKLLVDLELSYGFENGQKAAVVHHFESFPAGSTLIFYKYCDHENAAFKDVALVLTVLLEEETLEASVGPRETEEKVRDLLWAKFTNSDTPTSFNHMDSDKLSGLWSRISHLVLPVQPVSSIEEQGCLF
Assay [6] is described as follows: optical density change of DRC41 E. coli – strain DRC41, OD650, 24 h, E. coli filamentation project, primary screen (AID 1093).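 Also: MC1000 strain lacking acrAB efflux and sulA so SOS filamentation is blocked; test concentration not given here.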 The settings on record: E. coli DRC41 growth, higher = more signal, called active from +8 up or from −8 down.
Assay [7] in a line: probe aLefty2 binding to arrayed compounds – biochemical, biotinylated probe, 635/667 nm fluorescence, primary screen (AID 1094).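 Also: score merges spot fluorescence near 667 nm with spot signal-to-noise ratio.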 To be noted: small-molecule microarray, higher = more signal.
Assay [8] deals with Noggin (protein binding on small-molecule microarray). As to the kind of experiment: small molecules binding Noggin protein – biochemical, 635/667 nm fluorescence, primary screen (AID 1095).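 Also: score merges 667 nm feature fluorescence with signal to noise over triplicate slides.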 The settings on record: 635 nm fluorescence, higher = more signal.
Assay [9] addresses Neurogenic locus notch homolog protein 3 (Homo sapiens) (UniProt Q9UM47). As to the kind of experiment: small molecules binding NOTCH3 protein – biochemical, 635/667 nm fluorescence, primary screen (AID 1096). The settings on record: small-molecule microarray, 635 nm fluorescence, higher = more signal.
Assay [10] is described as follows: probe aEGFR binding to arrayed compounds – biochemical, biotinylated probe, 635/667 nm fluorescence, primary screen (AID 1097).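 Also: probe is a biotinylated anti-EGFR antibody binding compounds printed on slides; score combines fluorescence near 667 nm and signal to noise of each spot.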 The settings on record: small-molecule microarray, higher = more signal.

Sequence of Neurogenic locus notch homolog protein 3 (Homo sapiens) (Q9UM47 whole entry, looked up): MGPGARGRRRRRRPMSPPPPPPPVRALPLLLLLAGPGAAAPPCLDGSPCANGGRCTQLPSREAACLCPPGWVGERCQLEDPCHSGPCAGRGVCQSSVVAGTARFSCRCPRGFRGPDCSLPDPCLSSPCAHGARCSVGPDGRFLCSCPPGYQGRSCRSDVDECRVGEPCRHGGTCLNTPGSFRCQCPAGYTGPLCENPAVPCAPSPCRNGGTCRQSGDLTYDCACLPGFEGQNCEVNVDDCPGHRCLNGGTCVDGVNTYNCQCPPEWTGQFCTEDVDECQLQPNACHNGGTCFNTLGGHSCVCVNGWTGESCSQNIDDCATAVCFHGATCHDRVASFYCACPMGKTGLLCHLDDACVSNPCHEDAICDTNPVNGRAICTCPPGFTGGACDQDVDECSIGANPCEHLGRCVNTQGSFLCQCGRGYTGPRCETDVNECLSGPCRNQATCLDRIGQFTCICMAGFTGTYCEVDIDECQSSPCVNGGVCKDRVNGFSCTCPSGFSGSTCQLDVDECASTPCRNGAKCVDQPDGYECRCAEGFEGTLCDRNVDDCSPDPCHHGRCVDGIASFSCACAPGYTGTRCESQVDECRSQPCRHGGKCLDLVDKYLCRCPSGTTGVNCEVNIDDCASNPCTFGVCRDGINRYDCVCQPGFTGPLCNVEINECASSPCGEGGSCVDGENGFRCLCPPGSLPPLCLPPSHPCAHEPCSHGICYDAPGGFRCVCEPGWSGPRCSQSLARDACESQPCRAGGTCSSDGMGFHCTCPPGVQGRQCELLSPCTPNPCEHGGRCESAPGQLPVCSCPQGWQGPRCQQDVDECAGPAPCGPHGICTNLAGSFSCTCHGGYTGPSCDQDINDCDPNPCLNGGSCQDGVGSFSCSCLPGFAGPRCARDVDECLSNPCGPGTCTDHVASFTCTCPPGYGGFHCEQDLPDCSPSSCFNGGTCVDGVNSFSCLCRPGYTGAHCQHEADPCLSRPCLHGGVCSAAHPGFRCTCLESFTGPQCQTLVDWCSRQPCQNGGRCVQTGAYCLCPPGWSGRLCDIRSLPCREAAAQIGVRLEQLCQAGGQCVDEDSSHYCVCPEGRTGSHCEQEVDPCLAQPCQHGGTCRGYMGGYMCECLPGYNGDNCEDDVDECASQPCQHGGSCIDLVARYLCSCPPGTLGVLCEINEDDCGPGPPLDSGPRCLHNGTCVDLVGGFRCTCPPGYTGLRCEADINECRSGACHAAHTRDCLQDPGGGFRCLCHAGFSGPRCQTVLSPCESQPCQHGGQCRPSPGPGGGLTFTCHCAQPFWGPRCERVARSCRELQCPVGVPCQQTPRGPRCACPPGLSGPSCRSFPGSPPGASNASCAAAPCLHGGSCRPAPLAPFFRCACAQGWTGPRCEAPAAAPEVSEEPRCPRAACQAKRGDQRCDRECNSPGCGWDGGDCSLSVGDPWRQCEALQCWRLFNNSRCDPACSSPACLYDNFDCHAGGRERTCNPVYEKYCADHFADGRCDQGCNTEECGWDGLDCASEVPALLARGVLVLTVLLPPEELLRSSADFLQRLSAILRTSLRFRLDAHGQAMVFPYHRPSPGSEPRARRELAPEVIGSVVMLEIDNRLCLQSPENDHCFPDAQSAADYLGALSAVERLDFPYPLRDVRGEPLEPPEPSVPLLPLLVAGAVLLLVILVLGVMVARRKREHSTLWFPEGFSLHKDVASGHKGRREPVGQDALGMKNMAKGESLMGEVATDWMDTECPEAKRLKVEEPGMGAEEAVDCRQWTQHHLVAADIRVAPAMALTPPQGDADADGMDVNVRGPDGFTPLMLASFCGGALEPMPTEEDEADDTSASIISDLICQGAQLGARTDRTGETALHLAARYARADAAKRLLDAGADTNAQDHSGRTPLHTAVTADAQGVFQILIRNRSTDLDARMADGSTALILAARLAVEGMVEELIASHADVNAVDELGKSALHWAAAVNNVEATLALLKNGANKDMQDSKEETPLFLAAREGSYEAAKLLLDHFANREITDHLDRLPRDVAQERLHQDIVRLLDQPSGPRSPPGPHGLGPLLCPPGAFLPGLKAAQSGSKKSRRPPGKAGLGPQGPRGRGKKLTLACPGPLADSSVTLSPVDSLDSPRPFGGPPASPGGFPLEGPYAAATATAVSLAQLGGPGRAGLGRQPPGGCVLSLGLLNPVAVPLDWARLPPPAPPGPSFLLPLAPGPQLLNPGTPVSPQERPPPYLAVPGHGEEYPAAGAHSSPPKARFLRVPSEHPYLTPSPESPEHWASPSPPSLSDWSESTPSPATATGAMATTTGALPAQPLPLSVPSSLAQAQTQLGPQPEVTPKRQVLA

As for `CC(C)C[C@@H]1NC(=O)[C@H]2C[C@@H](C(=O)NCCCCCC[N+](C)(C)C)[C@@H](c3cccc(OCCO)c3)N2C1=O`, the composite z-score is 1.13 in assay [1]; 2.49 in [5]; -0.166 in assay [7]; 1.47 in [8]; 1.07 in [9]; 0.038 in assay [10]. Moreover, the z-score in [2] is -1.15 (inactive); in [3], -0.455 (inactive); in assay [4], -0.794 (inactive); in [6], 0.319 (inactive).
Take `CC(C)C(=C=CC[C@H](O)c1ccc(OCCO)cc1)C[C@H](O)c1cc(Cl)cc(Cl)c1O`: the composite z-score was 1.4 in assay [1]; 1.78 in [5]; 0.0511 in assay [7]; 1.41 in assay [8]; 1.04 in assay [9]; -0.008 in assay [10]. For the same molecule, the z-score in [2] is 0.297 (inactive); in assay [3], -3.66 (inactive); in [4] it was -0.558 (inactive); in [6], 0.192 (inactive).
For `C=CC[C@@H](OC(=O)Nc1ccc(OC)cc1)c1ccc(OCCO)cc1`, the composite z-score in assay [1] was -0.424; in [5], -0.0818; in assay [7] it was -0.0304; in assay [8] it was -0.929; in assay [9], -0.801; in assay [10], -0.338. The z-score in assay [2] was -0.348 (inactive); in assay [3], -3.59 (inactive); in assay [4], 0.126 (inactive); in assay [6], 0.743 (inactive).
Take `C[C@@H](OCc1ccccc1)C1NC(=O)[C@@]23C(=O)N[C@@H](Cc4ccccc4)C2[C@H](C)[C@@]2(C)O[C@H]2C3/C=C/C/C=C\CNC(=O)CNC1=O` (stereo not given in full): the composite z-score is -0.615 in assay [1]; 0.621 in assay [5]; -0.145 in assay [7]; -0.526 in assay [8]; -0.0955 in [9]; -0.24 in assay [10]. The z-score is 0.569 (inactive) in assay [2], -1.32 (inactive) in [3], -0.929 (inactive) in assay [4] and -0.557 (inactive) in [6].
Take `NCCCCCNC(=O)[C@@H]1C[C@@H]2C(=O)N[C@@H](CCCCN)C(=O)N2[C@@H]1c1cccc(OCCO)c1`: the composite z-score in [1] was 0.61; in assay [5] it was 0.557; in [7] it was 0.119; in assay [8], 0.878; in [9], 0.702; in [10] it was -0.0306. The z-score in assay [2] is 0.656 (inactive); in assay [3] it was 0.212 (inactive); in assay [4], -0.0182 (inactive); in [6], 0.767 (inactive).
For `[N-]=[N+]=NCc1ccccc1C[C@@]1(C(=O)N2CCCCC2)N=C(c2ccc(OCCCO)cc2)O[C@@H]1c1ccccc1N=[N+]=[N-]`, the composite z-score is 0.422 in assay [1]; 1.73 in assay [5]; -0.0591 in assay [7]; 0.244 in assay [8]; 0.923 in assay [9]; 0.0923 in [10]. Moreover, the z-score in assay [2] was -0.64 (inactive); in assay [3], 0.832 (inactive); in assay [4] it was 4.02 (inactive); in assay [6], 1.17 (inactive).
Take `COc1ccc(NN2C(C(O)c3ccco3)C=CC3C(=O)N(C4CCCCC4)C(=O)C32)cc1` (stereo not given): the composite z-score in assay [1] was 1.56; in assay [5] it was 3.06; in assay [7], 0.0405; in assay [8], 0.89; in assay [9], 1.03; in assay [10] it was 0.191. Moreover, the z-score in [2] is 0.0039 (inactive); in assay [3] it was -0.134 (inactive); in assay [4], 0.705 (inactive); in assay [6], -0.465 (inactive).
For the molecule `COc1ccc(C(O)C2C=CC3C(=O)N(Cc4ccccc4)C(=O)C3N2n2cnnc2)c2ccccc12` (stereo not given), the composite z-score in [1] was 1.17; in assay [5], 2.81; in assay [7] it was -0.238; in [8], -0.641; in assay [9], 0.556; in assay [10], -0.175. The z-score in assay [2] was -0.346 (inactive); in [3], 0.0768 (inactive); in [4], -0.282 (inactive); in assay [6] it was -0.671 (inactive).
In the case of `CC(C)CNC(=O)[C@@]1(c2ccc([N+](=O)[O-])cc2)CC(=O)N(C2CCCCC2)[C@@H]1c1ccc(CO)cc1I`, the composite z-score in [1] is 0.935; in assay [5], 1.98; in [7], -0.0512; in assay [8], 0.193; in [9], 0.636; in [10], -0.096. Also, the z-score in assay [2] was -0.579 (inactive); in assay [3], 0.279 (inactive); in assay [4], -0.143 (inactive); in assay [6], -0.602 (inactive).
In the case of `[N-]=[N+]=Nc1ccccc1[C@H]1OC(c2ccc(OCCCO)cc2)=N[C@@]1(CCS(=O)(=O)c1ccccc1)C(=O)N1CCCCC1`, the composite z-score in assay [1] came to 1.51; in assay [5], 3.16; in [7], 0.428; in assay [8], 0.0467; in assay [9], 1.12; in assay [10] it was 0.176. In addition, the z-score is -0.347 (inactive) in assay [2], 0.189 (inactive) in assay [3], 2.73 (inactive) in assay [4] and -0.413 (inactive) in assay [6].
Take `CC(C)CN1C(=O)[C@@]2(c3ccc([N+](=O)[O-])cc3)CC(=O)N(CC34CC5CC(CC(C5)C3)C4)[C@@H]2c2ccc(CO)cc21`: the composite z-score in [1] is -0.297; in [5], 0.295; in assay [7], -0.239; in assay [8] it was -1.21; in assay [9] it was -0.506; in assay [10], -0.256. Also, the z-score is 0.275 (inactive) in assay [2], 0.0569 (inactive) in assay [3], -1.32 (inactive) in assay [4] and -1.55 (inactive) in assay [6].
For the molecule `CC(=O)n1cc(C(O)C2C=CC3C(=O)N(c4ccccc4)C(=O)C3N2Nc2ccccc2)c2ccccc21` (stereo not given), the composite z-score in assay [1] is 0.174; in assay [5], 2.73; in assay [7] it was 0.203; in assay [8], -0.272; in assay [9] it was 0.816; in [10], 0.672. For the same molecule, the z-score is 0.514 (inactive) in [2], 0.965 (inactive) in [3], 0.102 (inactive) in assay [4] and -1.18 (inactive) in assay [6].
With `O=C1NC(=O)C2C1C=CC(C(O)c1c(F)cccc1Cl)N2Nc1ccccn1` (stereo not given), the composite z-score in assay [1] was 0.409; in assay [5], -0.191; in assay [7] it was 0.21; in assay [8], 0.148; in assay [9], 0.01; in assay [10] it was 0.213. For the same molecule, the z-score in assay [2] is 0.107 (inactive); in [3] it was 0.983 (inactive); in assay [4], 0.0515 (inactive); in assay [6] it was -0.764 (inactive).
On to `CC(C)N1CC=CC23O[C@@H]4C=CCCOC(=O)C4[C@H]2C(=O)N(CCO)[C@@H]3C1=O` (stereo not given in full), for which the composite z-score in [1] was 0.291; in [5], -0.805; in [7] it was -0.145; in assay [8], -0.736; in [9] it was -0.362; in assay [10], -0.203. The z-score in assay [2] was -0.631 (inactive); in [3], -0.349 (inactive); in assay [4], -1.2 (inactive); in [6], 2.99 (inactive).
For the molecule `O=C1c2ccccc2[C@@]2(Cc3ccccc3N(C3CC3)C2=O)[C@H](c2ccc(CO)cc2)N1C1CCCCC1`, the composite z-score in [1] is -0.767; in assay [5], 1.79; in assay [7], -0.17; in assay [8], -0.699; in assay [9] it was -0.938; in [10] it was -0.168. In addition, the z-score is -0.451 (inactive) in assay [2], 0.285 (inactive) in [3], -0.728 (inactive) in assay [4] and -0.1 (inactive) in [6].
